Data from PubChem BioAssay.
The source made the active and inactive calls.

Assays:
[1] = system: PRMT1 (protein arginine N-methyltransferase 1); test: small molecules binding arginine methyltransferase PRMT1 – biochemical, small-molecule microarray, 635 nm fluorescence, primary screen (AID 1088); conditions: higher = more signal;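 further: binding of Prmt1 protein to compounds spotted on small-molecule microarray slides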
[2] = growth effects on S. cerevisiae YJM789 – YJM789 clinical isolate, OD600, 24 h, basal, primary screen (AID 1089); conditions: higher = more signal, called active from +8 up or from −8 down;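 further: growth of clinical yeast isolate S. cerevisiae YJM 789 seeded 1000 cells per well; test concentration not given here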
[3] = S. pombe growth modifiers, basal conditions – strain 972, OD600, 24 h, no modulator, primary screen (AID 1090);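 further: basal condition with compound alone and no growth modifier present; test concentration not given here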; conditions: S. pombe 972 growth, higher = more signal, called active from +8 up or from −8 down
[4] = budding yeast growth modifiers under rapamycin – strain BY4716, OD600, 96 h, primary screen (AID 1091); further: test concentration not given here; conditions: S. cerevisiae BY4716 + rapamycin, higher = more signal, called active from +8 up or from −8 down
[5] = target: Torsin-1A-interacting protein 2 (Homo sapiens) (UniProt Q8NFQ8); test: small molecules binding lysate-expressed LULL1 – cell lysate, human LULL1 lysate, 635/667 nm fluorescence, primary screen (AID 1092); conditions: small-molecule microarray, hLULL1 lysate binding, 635 nm fluorescence; higher = more signal;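 further: probe is lysate of COS7 cells overexpressing human LULL1; score merges per-feature 667 nm fluorescence with signal-to-noise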
[6] = optical density change of DRC41 E. coli – strain DRC41, OD650, 24 h, E. coli filamentation project, primary screen (AID 1093);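 further: MC1000 strain lacking acrAB efflux and sulA so SOS filamentation is blocked; test concentration not given here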; conditions: E. coli DRC41 growth, higher = more signal, called active from +8 up or from −8 down
[7] = probe aLefty2 binding to arrayed compounds – biochemical, biotinylated probe, 635/667 nm fluorescence, primary screen (AID 1094); conditions: small-molecule microarray, higher = more signal;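 further: score merges spot fluorescence near 667 nm with spot signal-to-noise ratio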
[8] = system: Noggin (protein binding on small-molecule microarray); test: small molecules binding Noggin protein – biochemical, 635/667 nm fluorescence, primary screen (AID 1095); conditions: 635 nm fluorescence, higher = more signal;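 further: score merges 667 nm feature fluorescence with signal to noise over triplicate slides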
[9] = target: Neurogenic locus notch homolog protein 3 (Homo sapiens) (UniProt Q9UM47); test: small molecules binding NOTCH3 protein – biochemical, 635/667 nm fluorescence, primary screen (AID 1096); conditions: small-molecule microarray, 635 nm fluorescence, higher = more signal
[10] = probe aEGFR binding to arrayed compounds – biochemical, biotinylated probe, 635/667 nm fluorescence, primary screen (AID 1097); conditions: small-molecule microarray, higher = more signal;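 further: probe is a biotinylated anti-EGFR antibody binding compounds printed on slides; score combines fluorescence near 667 nm and signal to noise of each spot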

Sequence of Neurogenic locus notch homolog protein 3 (Homo sapiens) (Q9UM47 whole entry, looked up): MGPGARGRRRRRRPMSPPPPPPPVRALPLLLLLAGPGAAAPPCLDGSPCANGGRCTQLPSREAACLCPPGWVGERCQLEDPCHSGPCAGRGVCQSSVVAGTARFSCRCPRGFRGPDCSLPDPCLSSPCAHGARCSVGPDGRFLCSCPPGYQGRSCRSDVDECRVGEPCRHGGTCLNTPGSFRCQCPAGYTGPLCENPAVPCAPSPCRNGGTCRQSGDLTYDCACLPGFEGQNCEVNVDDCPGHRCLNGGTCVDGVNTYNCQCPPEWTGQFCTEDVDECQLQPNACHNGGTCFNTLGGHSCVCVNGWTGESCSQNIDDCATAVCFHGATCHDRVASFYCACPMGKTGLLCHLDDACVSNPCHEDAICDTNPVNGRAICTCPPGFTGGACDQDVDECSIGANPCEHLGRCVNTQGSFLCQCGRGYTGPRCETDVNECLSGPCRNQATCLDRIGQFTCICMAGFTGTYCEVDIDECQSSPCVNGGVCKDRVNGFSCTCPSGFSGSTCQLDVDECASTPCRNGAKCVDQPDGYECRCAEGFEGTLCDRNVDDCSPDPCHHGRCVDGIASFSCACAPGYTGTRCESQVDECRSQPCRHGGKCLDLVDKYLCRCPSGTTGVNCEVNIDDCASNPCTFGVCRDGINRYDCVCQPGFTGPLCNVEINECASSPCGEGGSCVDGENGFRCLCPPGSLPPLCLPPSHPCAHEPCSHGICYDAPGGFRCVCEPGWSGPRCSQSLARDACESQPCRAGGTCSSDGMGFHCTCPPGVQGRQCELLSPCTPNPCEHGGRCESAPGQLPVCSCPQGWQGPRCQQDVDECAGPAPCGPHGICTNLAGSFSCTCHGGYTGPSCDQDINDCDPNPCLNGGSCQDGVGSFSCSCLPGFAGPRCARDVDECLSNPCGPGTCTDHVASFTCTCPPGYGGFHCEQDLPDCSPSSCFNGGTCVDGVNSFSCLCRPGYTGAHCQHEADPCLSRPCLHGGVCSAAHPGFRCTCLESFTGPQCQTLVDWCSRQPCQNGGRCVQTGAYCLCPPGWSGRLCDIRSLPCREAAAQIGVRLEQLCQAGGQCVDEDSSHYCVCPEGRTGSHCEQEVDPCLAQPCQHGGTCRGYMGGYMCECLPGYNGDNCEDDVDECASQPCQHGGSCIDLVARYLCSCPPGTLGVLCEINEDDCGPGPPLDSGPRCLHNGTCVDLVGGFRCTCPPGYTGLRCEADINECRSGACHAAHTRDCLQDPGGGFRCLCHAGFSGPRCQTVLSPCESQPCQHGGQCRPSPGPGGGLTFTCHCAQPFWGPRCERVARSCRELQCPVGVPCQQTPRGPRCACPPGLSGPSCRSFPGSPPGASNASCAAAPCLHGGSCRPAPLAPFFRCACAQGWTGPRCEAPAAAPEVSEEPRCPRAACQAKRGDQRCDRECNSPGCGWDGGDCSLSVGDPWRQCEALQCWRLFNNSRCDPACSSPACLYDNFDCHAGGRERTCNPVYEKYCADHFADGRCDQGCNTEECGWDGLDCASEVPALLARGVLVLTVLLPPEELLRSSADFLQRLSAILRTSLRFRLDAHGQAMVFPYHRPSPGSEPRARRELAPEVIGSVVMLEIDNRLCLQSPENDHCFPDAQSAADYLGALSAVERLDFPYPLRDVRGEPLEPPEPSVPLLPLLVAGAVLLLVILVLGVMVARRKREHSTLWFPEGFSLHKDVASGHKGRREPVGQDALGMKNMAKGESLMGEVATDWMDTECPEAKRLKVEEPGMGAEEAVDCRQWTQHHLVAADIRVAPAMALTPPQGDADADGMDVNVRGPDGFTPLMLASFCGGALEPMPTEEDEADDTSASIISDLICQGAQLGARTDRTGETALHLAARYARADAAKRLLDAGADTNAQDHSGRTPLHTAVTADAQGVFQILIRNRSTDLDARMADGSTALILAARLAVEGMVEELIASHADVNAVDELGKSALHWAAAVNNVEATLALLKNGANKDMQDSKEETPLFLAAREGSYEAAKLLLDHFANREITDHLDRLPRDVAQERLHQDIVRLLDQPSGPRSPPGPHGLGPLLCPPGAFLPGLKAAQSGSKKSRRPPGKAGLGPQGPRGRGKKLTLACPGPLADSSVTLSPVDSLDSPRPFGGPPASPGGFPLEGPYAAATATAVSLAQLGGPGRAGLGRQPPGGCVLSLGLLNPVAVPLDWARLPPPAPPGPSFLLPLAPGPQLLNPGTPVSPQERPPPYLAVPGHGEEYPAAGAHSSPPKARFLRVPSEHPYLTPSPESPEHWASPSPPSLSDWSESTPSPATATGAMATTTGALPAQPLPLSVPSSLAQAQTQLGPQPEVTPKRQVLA
Sequence of Torsin-1A-interacting protein 2 (Homo sapiens) (Q8NFQ8 whole entry, looked up): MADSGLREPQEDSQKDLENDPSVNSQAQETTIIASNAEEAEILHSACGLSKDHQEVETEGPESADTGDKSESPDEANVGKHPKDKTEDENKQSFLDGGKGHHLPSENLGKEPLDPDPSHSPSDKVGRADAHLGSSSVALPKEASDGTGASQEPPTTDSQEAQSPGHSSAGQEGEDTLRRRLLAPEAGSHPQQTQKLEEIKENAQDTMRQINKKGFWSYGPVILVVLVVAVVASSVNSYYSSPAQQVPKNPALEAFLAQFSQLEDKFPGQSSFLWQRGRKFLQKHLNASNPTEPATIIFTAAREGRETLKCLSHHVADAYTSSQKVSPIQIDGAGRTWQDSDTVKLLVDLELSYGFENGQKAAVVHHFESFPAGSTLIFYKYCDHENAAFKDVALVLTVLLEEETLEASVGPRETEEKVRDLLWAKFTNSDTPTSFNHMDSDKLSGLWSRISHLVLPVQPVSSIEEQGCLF

Structure (SMILES)	composite z-score [1]	z-score [2]	z-score [3]	z-score [4]	composite z-score [5]	z-score [6]	composite z-score [7]	composite z-score [8]	composite z-score [9]	composite z-score [10]
CC(C)N1C(=O)C[C@@](C(=O)NCC(F)(F)F)(c2ccc([N+](=O)[O-])cc2)[C@H]1c1ccc(CO)cc1	1.55	-0.804 (inactive)	-1.63 (inactive)	-1.63 (inactive)	3.32	-0.29 (inactive)	-0.195	0.493	0.356	-0.0987
CC(=O)NCCCC[C@@H]1NC(=O)[C@@H]2C[C@H](C(=O)NCCCCCNC(=O)CS)[C@H](c3cccc(OCCO)c3)N2C1=O	1.18	-3.39 (inactive)	-0.0277 (inactive)	-2.5 (inactive)	-0.0484	1.16 (inactive)	-0.141	1.55	0.486	-0.0808
O=C1c2ccccc2[C@](Cc2ccccc2I)(C(=O)NCCN2CCOCC2)[C@H](c2ccc(CO)cc2)N1Cc1ccccc1Cl	1.55	-0.747 (inactive)	-0.0063 (inactive)	-1.04 (inactive)	2.45	-0.116 (inactive)	0.225	0.72	1.12	0.0523
CCCC[C@@H]1C[C@H]1[C@@H](NC(=O)c1ccccc1)c1ccc(C(=O)OC)cc1	-0.406	-1.24 (inactive)	-11.2 (active)	-2.61 (inactive)	0.0062	-1.13 (inactive)	0.285	0.894	-0.544	-0.224
COC(=O)[C@@]1(Cc2ccccc2)N=C(c2ccc(OCCCO)cc2)O[C@H]1c1ccccc1	1.31	-0.774 (inactive)	-1.99 (inactive)	3.21 (inactive)	2.05	1.55 (inactive)	0.116	0.0302	0.107	-0.123
[N-]=[N+]=NCc1ccccc1[C@@H]1OC(c2ccc(OCCCO)cc2)=N[C@]1(Cc1ccccc1)C(N)=O	1.48	-0.368 (inactive)	-2.27 (inactive)	-0.784 (inactive)	3.36	0.455 (inactive)	0.227	0.683	1.06	0.154
CC#CC(=O)Oc1ccccc1C=CC(=O)OCC	0.779	-2.32 (inactive)	-15.4 (active)	-2.16 (inactive)	1.33	0.316 (inactive)	-0.0549	0.664	0.225	-0.0531
C=CCN1C(=O)[C@@]2(Cc3ccccc31)N=C(c1ccc(OCCCO)cc1)O[C@H]2c1ccccc1	1.54	-1.95 (inactive)	-6.68 (inactive)	2.77 (inactive)	3.12	1.44 (inactive)	0.352	0.638	1.11	0.122
C=CCNC(=O)[C@H]1[C@@H]2C(=O)O[C@@H](c3ccccc3)[C@@H](c3ccccc3)N2[C@@H](c2ccccc2OCCO)[C@]12C(=O)Nc1ccc(C#CCCO)cc12	-0.294	1.69 (inactive)	-0.648 (inactive)	4.32 (inactive)	2.24	-0.462 (inactive)	-0.0617	-0.76	-0.104	-0.0353
C=C(COC)/C(=C/C[C@@H](OC(=O)c1ccncc1)c1ccc(CO)o1)c1cc(C(=O)OC)ccc1OC	1.53	0.102 (inactive)	-0.262 (inactive)	-0.127 (inactive)	2	0.564 (inactive)	-0.178	1.68	1.07	0.0878
COCCOC(=O)N1C(=O)[C@@]2(c3ccccc31)[C@H](C(=O)N1CCc3cc(OC)c(OC)cc3C1)[C@H]1C(=O)O[C@H](c3ccccc3)[C@H](c3ccccc3)N1[C@@H]2c1ccc(OCCO)cc1	1.51	2.26 (inactive)	0.476 (inactive)	4.47 (inactive)	2.27	1.68 (inactive)	0.103	0.94	0.995	-0.0309
C=C[C@H](OC)[C@@H](OC(=O)Nc1ccc(OC)cc1)c1ccc(O)c(F)c1	0.148	0.337 (inactive)	-1.18 (inactive)	1.3 (inactive)	1.89	0.512 (inactive)	-0.21	-0.932	-0.363	-0.335
CN1C(=O)C2C=CC(C(O)c3ccc([N+](=O)[O-])cc3)N(N3CCCCC3)C2C1=O (stereo not given)	0.957	0.462 (inactive)	0.647 (inactive)	0.19 (inactive)	2.69	-1.74 (inactive)	0.347	-0.245	1.07	0.161
COCCOC(=O)N1C(=O)[C@@]2(c3cc(C#CCNC(N)=O)ccc31)[C@H](C(=O)N1CCN(c3ncccn3)CC1)[C@H]1C(=O)O[C@H](c3ccccc3)[C@H](c3ccccc3)N1[C@@H]2c1ccc(OCCO)cc1	1.57	1.51 (inactive)	0.383 (inactive)	4.36 (inactive)	2.34	-0.351 (inactive)	0.0158	0.707	1.1	-0.0271
CCCC[C@@H]1C[C@H]1[C@@H](NC(=O)c1ccco1)c1ccc(-c2ccccc2)cc1	1.11	0.186 (inactive)	0.316 (inactive)	0.569 (inactive)	-0.397	-1.45 (inactive)	0.0682	0.61	0.234	0.0258
CCCC=C(CCC)[C@@H](NC(=O)c1cccs1)c1ccc(C(F)(F)F)cc1	1.03	-0.522 (inactive)	-2.1 (inactive)	-0.851 (inactive)	0.109	-0.649 (inactive)	0.291	0.989	1.09	0.315
CO[C@H]1O[C@H](CO)[C@@H](OC(=O)Nc2ccc(Oc3ccccc3)cc2)[C@H](OC(=O)Nc2ccc3c(c2)OCO3)[C@H]1OC(=O)Nc1ccc2c(c1)OCO2	1.53	1.57 (inactive)	1.02 (inactive)	2.07 (inactive)	2.42	2 (inactive)	0.25	0.39	1.02	0.166
CCOC(=O)C[C@H]1[C@H](OC(=O)c2ccc(C(=O)c3ccccc3)cc2)[C@@H](NC(=O)c2ccc3ccccc3n2)c2cc(OCCCO)ccc2N1C(=O)c1ccccc1	1.23	-0.658 (inactive)	0.103 (inactive)	-0.291 (inactive)	1.94	-1.16 (inactive)	-0.025	0.552	0.99	0.0864
CN(C)CCCCCCNC(=O)[C@H]1C[C@H]2C(=O)N3CCC[C@H]3C(=O)N2[C@H]1c1ccc(O)cc1	1.53	-0.389 (inactive)	-1.4 (inactive)	0.24 (inactive)	2.9	1.95 (inactive)	0.172	1.74	1.07	0.475
COc1ccc(CCNC(=O)[C@@H]2c3ccccc3C(=O)N(Cc3ccccc3Cl)[C@H]2c2ccc(CO)cc2)cc1	0.533	-0.874 (inactive)	-0.96 (inactive)	0.35 (inactive)	1.65	-0.139 (inactive)	-0.0299	-0.215	0.124	0.0121
NC(=O)NCC#Cc1ccc2c(c1)[C@]1(C(=O)N2)[C@H](C(N)=O)[C@H]2C(=O)O[C@H](c3ccccc3)[C@H](c3ccccc3)N2[C@@H]1c1ccc(O)cc1	0.317	-0.989 (inactive)	-0.434 (inactive)	-0.07 (inactive)	3.6	0.792 (inactive)	0.411	0.544	-0.382	-0.413
CCS[C@H]1[C@@H](C(=O)O)[C@H](c2ccc(C)cc2)N(S(=O)(=O)c2ccc(C)cc2)[C@@H]1CC	0.811	-0.406 (inactive)	0.588 (inactive)	-0.0003 (inactive)	3.26	0.401 (inactive)	0.105	-0.0193	1.11	-0.0563
